This assay deals with primary human hepatic stellate cells (donor 1). The assay can be described thus: scaled lipid accumulation score (0 = DMSO-like, 1 = nortriptyline-like); higher = stronger HSC inactivation (lipid re-accumulation), active = hit call of the paper. As to conditions: 48 h.
Where [1] appears, read: library stock concentration: 1 mM.
[2] abbreviates: library stock concentration: 3.33 mM.
Setting [3] is: library stock concentration: 10 mM.
Setting [4] is: library stock concentration: 80 uM.
The mark [5] stands for this setting: library stock concentration: 400 uM.
Where [6] appears, read: library stock concentration: 2 mM.

The structures appear in SMILES notation. “And” between values parts separate entries of the source, which are not always exact repeats. Equal entries are not always repeated. Structures can show the parent of a compound that is named as a salt. In all, about 5,800 compounds went through this assay and about 620 (11%) showed activity. Many of the other results were omitted from the sample, so actives are more common in it than they were. A number with no mark means an inactive call.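 The calls were made as follows: active = score above a cut-off or among the top three wells of a plate; in these data no inactive exceeds 0.85.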

For `CCCCCCCCCCCCC/C=C/[C@@H](O)[C@H](CO)NCCCCCCCC` [C8 Ceramine], under setting [1], the “scaled lipid accumulation score” value is 0.067.
`CCCCCCCCCCCCC/C=C/[C@@H](O)[C@H](CO)NCCCCCCCC` [C-8 Ceramine]: the “scaled lipid accumulation score” value under setting [1] was 0.054.
On the same count and under the same terms, the figure for `CCCCCC(O)C=CC1C(O)CC(O)C1CC=CCCCCOC` (stereo not drawn) [Prostaglandin F2.alpha. Alcohol methyl ether] is at most 0.
For `Cc1nc2c(-c3cnc(N)nc3)nc(N3CCOCC3)nc2n1C(C)C`, the “scaled lipid accumulation score” value was 0.019 under setting [2] and at most -0.001 under setting [3].
For the molecule `Nc1ccc2c3c(cccc13)C(=O)NC2=O` [4-Amino-1,8-naphthalimide] [listing 1 of 2 here], under “library stock concentration: 23.6 mM”, the “scaled lipid accumulation score” value is 0.762.
With `Nc1ccc2c3c(cccc13)C(=O)NC2=O` [4-Amino-1,8-naphthalimide] [listing 2 of 2 here], the “scaled lipid accumulation score” value under setting [3] was 0.886 (active).
As for `O=C1NC(=O)C(c2c[nH]c3ccccc23)=C1c1c[nH]c2ccccc12` [Bisindolylmaleimide IV], the “scaled lipid accumulation score” value reads like this: under setting [1], at most 0; under setting [2], 0.045.
For the molecule `CC(C)C[C@H](NP(=O)(O)O[C@@H]1O[C@@H](C)[C@H](O)[C@@H](O)[C@H]1O)C(=O)N[C@@H](Cc1c[nH]c2ccccc12)C(=O)O` [Phosphoramidon Disodium Salt], the “scaled lipid accumulation score” value runs as follows: under setting [2], at most -0.009; under setting [3], at most 0.
Turning to `Cc1cc(CN2CCN(c3c(Br)cnc4nc(-c5ccc(N6CCN(C)CC6)cc5)[nH]c34)CC2)no1`, under setting [3], the “scaled lipid accumulation score” value is 0.471.
Regarding `Cc1cc(CN2CCN(c3c(Br)cnc4[nH]c(-c5ccc(N6CCN(C)CC6)cc5)nc34)CC2)no1`, the “scaled lipid accumulation score” value under setting [2] was 0.857 (active).
Regarding `O=C(Nc1ccc(I)cc1)NC1CCCCC1`, the “scaled lipid accumulation score” value under setting [3] is 0.938 (active).
As for `O=C(Nc1ccccc1)Nc1ccc(-c2ccc(C(=O)[C@@H]3CCC[C@H]3C(=O)O)cc2)cc1`, the “scaled lipid accumulation score” value reads like this: under setting [2], at most 0; under setting [3], at most 0.
In the case of `CC(=O)c1ccc(S(=O)(=O)NC(=O)NC2CCCCC2)cc1` [Acetohexamide], the “scaled lipid accumulation score” value is at most 0. Moreover, the “scaled lipid accumulation score” value (library stock concentration: 6.2 mM) is at most 0. Moreover, under setting [3], the “scaled lipid accumulation score” value was 0.116.
With `CCCCCC/C=C\CCCCCCCC(=O)OCC` [Palmitoleic Acid ethyl ester], the “scaled lipid accumulation score” value under setting [1] is at most 0.
`COc1ccc(CCn2nnnc2C2(c3ccc(C)cc3)CC2)cc1` [Mephetyl tetrazole]: the “scaled lipid accumulation score” value under setting [3] is at most -0.07.
In the case of `COC(=O)C(C)c1ccc(C(=O)c2cccs2)cc1` (stereo not drawn) [Suprofen methyl ester], the “scaled lipid accumulation score” value under setting [3] is at most 0.
With `COC(=O)c1ccc2c(C(=Nc3ccc(N(C)C(=O)CN4CCN(C)CC4)cc3)c3ccccc3)c(O)[nH]c2c1`, the “scaled lipid accumulation score” value under setting [4] is 0.316, the “scaled lipid accumulation score” value under setting [5] was 0.522 and the “scaled lipid accumulation score” value under setting [6] was 0.258.
As for `COC(=O)c1ccc2c(c1)NC(=O)/C2=C(\Nc1ccc(N(C)C(=O)CN2CCN(C)CC2)cc1)c1ccccc1` [Intedanib  (BIBF 1120, Vargatef) (2 mM)], the “scaled lipid accumulation score” value under setting [6] is 0.838.
`Cc1scc2c1N(C(=O)CN1CCN(C)CC1)c1ccccc1NC2=O` [Telenzepine dihydrochloride]: the “scaled lipid accumulation score” value was at most 0. Besides, the “scaled lipid accumulation score” value under setting [3] is 0.052 and 0.027.
For the molecule `CN1CCN(CC(=O)N2c3ccccc3C(=O)Nc3cccnc32)CC1` [Pirenzepine dihydrochloride], the “scaled lipid accumulation score” value is at most 0. Also, under setting [3], the “scaled lipid accumulation score” value is at most 0.
For the molecule `COC(=O)c1ccc2c(c1)NC(=O)/C2=C(\Nc1ccc(N(C)C(=O)CN2CCN(C)CC2)cc1)c1ccccc1` [Intedanib (BIBF 1120, Vargatef) (10 mM)], the “scaled lipid accumulation score” value under setting [3] was 1.51 (active).
On to `COC(=O)c1ccc2c(c1)NC(=O)/C2=C(\Nc1ccc(N(C)C(=O)CN2CCN(C)CC2)cc1)c1ccccc1` [Intedanib (BIBF 1120, Vargatef) (0.4 mM)], for which the “scaled lipid accumulation score” value under setting [5] was 0.323.
As for `Cc1scc2c1N(C(=O)CN1CCN(C)CC1)c1ccccc1NC2=O` [Telenzepine hydrochloride], the “scaled lipid accumulation score” value under setting [3] is 0.084.
With `COC(=O)c1ccc2c(c1)NC(=O)C2=C(Nc1ccc(N(C)C(=O)CN2CCN(C)CC2)cc1)c1ccccc1` [Nintedanib (BIBF 1120)], the “scaled lipid accumulation score” value is, setting by setting: under setting [2], 1.2 (active); under setting [3], 1.33 (active).
On to `CN1CCN(CC(=O)N2c3ccccc3C(=O)Nc3cccnc32)CC1` [Pirenzepine hydrochloride], for which the “scaled lipid accumulation score” value (library stock concentration: 4.7 mM) is at most 0 and the “scaled lipid accumulation score” value under setting [3] was at most 0.
`COC(=O)c1ccc2c(c1)NC(=O)C2=C(Nc1ccc(N(C)C(=O)CN2CCN(C)CC2)cc1)c1ccccc1`: under setting [3], the “scaled lipid accumulation score” value is 0.976 (active).
As to `CN1CCN(CC(=O)N2c3ccccc3C(=O)Nc3cccnc32)CC1` [Pirenzepine 2HCl], where the note is “library stock concentration: 5.7 mM”, the “scaled lipid accumulation score” value is at most -0.006.
`Cc1scc2c1N(C(=O)CN1CCN(C)CC1)c1ccccc1NC2=O` [Telenzepine 2HCl]: the “scaled lipid accumulation score” value (library stock concentration: 5.4 mM) was 0.006.
Consider `N=C(N)S/C=C\C(=O)O` [ZAPA sulphate], for which, under setting [3], the “scaled lipid accumulation score” value is 0.011.
Regarding `CC(O)C(=O)O.N` (stereo not drawn), the “scaled lipid accumulation score” value under setting [3] is at most 0.
In the case of `CC(C)S(=O)(=O)Nc1ccc(F)c(C(=O)c2c[nH]c3ncc(-c4cccnc4)cc23)c1F`, the “scaled lipid accumulation score” value under setting [4] was at most 0, the “scaled lipid accumulation score” value under setting [5] was at most 0, the “scaled lipid accumulation score” value under setting [6] was at most 0 and the “scaled lipid accumulation score” value under setting [3] was 0.059.
On to `CC(C)(CCCCCCCCCCC(C)(C)CC(=O)O)CC(=O)O`, for which, under setting [1], the “scaled lipid accumulation score” value is 0.013.
Still for that read-out and setting: the figure for `CCCCC/C=C\C/C=C\C/C=C\C/C=C\CCCC(=O)OCC` [Arachidonic Acid ethyl ester] is at most 0; for `CC(C)=CCC/C(C)=C/CC/C(C)=C/CSc1ccccc1C(N)=O` [Farnesyl Thiosalicylic Acid Amide] it is at most 0; for `CCCCCCCCCCCCCCCC(=O)OC[C@H](COP(=O)([O-])OCC[N+](C)(C)C)OC(=O)CCCCCCCC(=O)/C=C/C(=O)O` it is 0.026.
In the case of `Nc1nc2c(nc(Br)n2[C@@H]2O[C@@H]3COP(=O)(O)O[C@H]3[C@H]2O)c(=O)[nH]1` [8-Bromo-cGMP, sodium salt], the “scaled lipid accumulation score” value under setting [3] is 0.026.
On to `CCCCC/C=C\C[C@@H](O)/C=C/C=C/C=C\[C@@H](O)CCCC(=O)O` [Leukotriene B4], for which the “scaled lipid accumulation score” value (library stock concentration: 100 uM) is at most -0.021.
As for `NC(CCCP(=O)(O)O)C(=O)O` (stereo not drawn), the “scaled lipid accumulation score” value under setting [3] is 0.024.
Same read-out and setting: the figure for `NC(CCCP(=O)(O)O)C(=O)O` (stereo not drawn) [D(-)-2-Amino-5-phosphonopentanoic acid] is 0.148.
In the case of `CCCCCCCCc1ccc(CCC(N)(CO)CO)cc1.Cl` [Fingolimod (FTY720) HCl], the “scaled lipid accumulation score” value under setting [2] was 1.17 (active).
As to `CCCCCCCCc1ccc(CCC(N)(CO)CO)cc1`, the “scaled lipid accumulation score” value under setting [1] was 0.527.
`CCCCCCCCc1ccc(-c2ccc(C(=O)O)cc2)cc1`: the “scaled lipid accumulation score” value under setting [3] was ≤ 0 and 0.032.
Turning to `CCCCCCCCc1ccc(CCC(N)(CO)CO)cc1` [Fingolimod (FTY720) HCl], the “scaled lipid accumulation score” value under setting [3] was 0.376.
